Assay results as given in publication PMC11102866, “Nucleosome-bound NR5A2 structure reveals pioneer factor mechanism by DNA minor groove anchor competition”.

B1: 112 (nucleosome)
DNA 1: ATCCTGGAGAATCCCGGTGCCGAGGCCGCTCAATTGGTCGTAGACAGCTCTAGCACCGCTTAAACGCACGTACGCGCTGTCCCCCGCGTTTTAACCGCCAAGGGGATTACTCCCTCAAGGCCAGGCACGTGTCAGATATATACATCCTGTGAT
DNA 2: ATCACAGGATGTATATATCTGACACGTGCCTGGCCTTGAGGGAGTAATCCCCTTGGCGGTTAAAACGCGGGGGACAGCGCGTACGTGCGTTTAAGCGGTGCTAGAGCTGTCTACGACCAATTGAGCGGCCTCGGCACCGGGATTCTCCAGGAT
modifications: reconstituted with mouse histones H2A, H2B, H3.3 and H4
B2: 108 (nucleosome)
DNA 1: ATCCTGGAGAATCCCGGTGCCGAGGCCGCTCAATTGGTCGTAGACAGCTCTAGCACCGCTTAAACGCACGTACGCGCTGTCCCCCGCGTTTTAACCGCCAAGGGGATTACTCAAGGCCATCCAGGCACGTGTCAGATATATACATCCTGTGAT
DNA 2: ATCACAGGATGTATATATCTGACACGTGCCTGGATGGCCTTGAGTAATCCCCTTGGCGGTTAAAACGCGGGGGACAGCGCGTACGTGCGTTTAAGCGGTGCTAGAGCTGTCTACGACCAATTGAGCGGCCTCGGCACCGGGATTCTCCAGGAT
modifications: reconstituted with mouse histones H2A, H2B, H3.3 and H4
B3: 107 (nucleosome)
DNA 1: ATCCTGGAGAATCCCGGTGCCGAGGCCGCTCAATTGGTCGTAGACAGCTCTAGCACCGCTTAAACGCACGTACGCGCTGTCCCCCGCGTTTTAACCGCCAAGGGGATTATCAAGGCCACTCCAGGCACGTGTCAGATATATACATCCTGTGAT
DNA 2: ATCACAGGATGTATATATCTGACACGTGCCTGGAGTGGCCTTGATAATCCCCTTGGCGGTTAAAACGCGGGGGACAGCGCGTACGTGCGTTTAAGCGGTGCTAGAGCTGTCTACGACCAATTGAGCGGCCTCGGCACCGGGATTCTCCAGGAT
modifications: reconstituted with mouse histones H2A, H2B, H3.3 and H4
B4: 12 (nucleosome)
DNA 1: ATCCTGGAGAATCCTCAAGGCCAGGCCGCTCAATTGGTCGTAGACAGCTCTAGCACCGCTTAAACGCACGTACGCGCTGTCCCCCGCGTTTTAACCGCCAAGGGGATTACTCCCTAGTCTCCAGGCACGTGTCAGATATATACATCCTGTGAT
DNA 2: ATCACAGGATGTATATATCTGACACGTGCCTGGAGACTAGGGAGTAATCCCCTTGGCGGTTAAAACGCGGGGGACAGCGCGTACGTGCGTTTAAGCGGTGCTAGAGCTGTCTACGACCAATTGAGCGGCCTGGCCTTGAGGATTCTCCAGGAT
modifications: reconstituted with mouse histones H2A, H2B, H3.3 and H4
B5: 13 (nucleosome)
DNA 1: ATCCTGGAGAATCCCTCAAGGCCAGCCGCTCAATTGGTCGTAGACAGCTCTAGCACCGCTTAAACGCACGTACGCGCTGTCCCCCGCGTTTTAACCGCCAAGGGGATTACTCCCTAGTCTCCAGGCACGTGTCAGATATATACATCCTGTGAT
DNA 2: ATCACAGGATGTATATATCTGACACGTGCCTGGAGACTAGGGAGTAATCCCCTTGGCGGTTAAAACGCGGGGGACAGCGCGTACGTGCGTTTAAGCGGTGCTAGAGCTGTCTACGACCAATTGAGCGGCTGGCCTTGAGGGATTCTCCAGGAT
modifications: reconstituted with mouse histones H2A, H2B, H3.3 and H4
B6: 1 (nucleosome)
DNA 1: ATCTCAAGGCCACCCGGTGCCGAGGCCGCTCAATTGGTCGTAGACAGCTCTAGCACCGCTTAAACGCACGTACGCGCTGTCCCCCGCGTTTTAACCGCCAAGGGGATTACTCCCTAGTCTCCAGGCACGTGTCAGATATATACATCCTGTGAT
DNA 2: ATCACAGGATGTATATATCTGACACGTGCCTGGAGACTAGGGAGTAATCCCCTTGGCGGTTAAAACGCGGGGGACAGCGCGTACGTGCGTTTAAGCGGTGCTAGAGCTGTCTACGACCAATTGAGCGGCCTCGGCACCGGGTGGCCTTGAGAT
modifications: reconstituted with mouse histones H2A, H2B, H3.3 and H4
B7: 2 (nucleosome)
DNA 1: ATCCTCAAGGCCACCGGTGCCGAGGCCGCTCAATTGGTCGTAGACAGCTCTAGCACCGCTTAAACGCACGTACGCGCTGTCCCCCGCGTTTTAACCGCCAAGGGGATTACTCCCTAGTCTCCAGGCACGTGTCAGATATATACATCCTGTGAT
DNA 2: ATCACAGGATGTATATATCTGACACGTGCCTGGAGACTAGGGAGTAATCCCCTTGGCGGTTAAAACGCGGGGGACAGCGCGTACGTGCGTTTAAGCGGTGCTAGAGCTGTCTACGACCAATTGAGCGGCCTCGGCACCGGTGGCCTTGAGGAT
modifications: reconstituted with mouse histones H2A, H2B, H3.3 and H4
B8: 110 (nucleosome)
DNA 1: ATCCTGGAGAATCCCGGTGCCGAGGCCGCTCAATTGGTCGTAGACAGCTCTAGCACCGCTTAAACGCACGTACGCGCTGTCCCCCGCGTTTTAACCGCCAAGGGGATTACTCTCAAGGCCACAGGCACGTGTCAGATATATACATCCTGTGAT
DNA 2: ATCACAGGATGTATATATCTGACACGTGCCTGTGGCCTTGAGAGTAATCCCCTTGGCGGTTAAAACGCGGGGGACAGCGCGTACGTGCGTTTAAGCGGTGCTAGAGCTGTCTACGACCAATTGAGCGGCCTCGGCACCGGGATTCTCCAGGAT
modifications: reconstituted with mouse histones H2A, H2B, H3.3 and H4

Target: NR5A2 wild type;histone octamer (Homo sapiens;, UniProt O00482;C0HKE1;Q6ZWY9;P84244;P62806 1-541;2-130;2-126;2-136;2-103, |)
Assay: SeEN-seq (EMSA of nucleosome library followed by sequencing); 0.8 uM human NR5A2; 20 mM Tris-HCl pH 7.5, 120 mM NaCl, 1 mM MgCl2, 10 uM ZnCl2, 1 mM DTT, 100 ug/ml BSA, room temperature, 30 min; 0.1 uM nucleosome library; high values mean tight binding

Binder | binding signal
B1 | 0.87 log2 enrichment (bound/unbound, relative to Widom 601)
B2 | 0.869 log2 enrichment (bound/unbound, relative to Widom 601)
B3 | 0.733 log2 enrichment (bound/unbound, relative to Widom 601)
B4 | 4.6 log2 enrichment (bound/unbound, relative to Widom 601)
B5 | 4.51 log2 enrichment (bound/unbound, relative to Widom 601)
B6 | 6.41 log2 enrichment (bound/unbound, relative to Widom 601)
B7 | 6.87 log2 enrichment (bound/unbound, relative to Widom 601)
B8 | 0.939 log2 enrichment (bound/unbound, relative to Widom 601)

Target: mouse Nr5a2 wild type;histone octamer (Mus musculus;, UniProt P45448;C0HKE1;Q6ZWY9;P84244;P62806 1-560;2-130;2-126;2-136;2-103, |)
Assay: SeEN-seq (EMSA of nucleosome library followed by sequencing); 1.2 uM mouse Nr5a2; 20 mM Tris-HCl pH 7.5, 120 mM NaCl, 1 mM MgCl2, 10 uM ZnCl2, 1 mM DTT, 100 ug/ml BSA, room temperature, 30 min; 0.1 uM nucleosome library; high values mean tight binding

Binder | binding signal
B1 | 0.753 log2 enrichment (bound/unbound, relative to Widom 601)
B2 | 0.815 log2 enrichment (bound/unbound, relative to Widom 601)
B3 | 0.834 log2 enrichment (bound/unbound, relative to Widom 601)
B4 | 4.25 log2 enrichment (bound/unbound, relative to Widom 601)
B5 | 3.55 log2 enrichment (bound/unbound, relative to Widom 601)
B6 | 5.85 log2 enrichment (bound/unbound, relative to Widom 601)
B7 | 5.51 log2 enrichment (bound/unbound, relative to Widom 601)
B8 | 0.962 log2 enrichment (bound/unbound, relative to Widom 601)
